# The list is not random: actives were taken first. Their share in the collection is about 3.4%.
# PAX8 inh HTS – inhibitors of PAX8-driven TPO luciferase reporter, primary screen, RMG-I cells, single concentration; SteadyGlo, 24 h; inhibition, % at 12.6 µM; 1.2% of 360,000 active;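 active = mean replicate inhibition at least 60% with every replicate also reaching 60%; inconclusive = only one of the two criteria is met; inactive = mean below 60% and not all replicates reaching 60%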;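 also: luciferase light reporting Pax8 driven TPO promoter activity; plate controls were median of neutral control wells for no effect and mitoxantrone controls for full effect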
# LGR2 antag – inhibitors of bursicon-induced LGR2 CRE-luciferase signal, primary screen, cell-based, HEK293, CRE-luciferase reporter, bursicon stimulation; Drosophila bursicon receptor LGR2 (rickets); bursicon-stimulated, 4 h; inhibition, % at 9.99 µM; 0.35% of 380,000 active;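 active = drop in luminescence signal, shown as inhibition above about 50% in the replicate tests, limit read from the data, passing the limit was not always enough; inconclusive = probably only some replicates passing the limit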;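 also: agonist challenge used bursicon conditioned medium at about half maximal strength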
# EWS-Fli block – EWS/Fli-driven NR0B1 reporter inhibitors, primary screen, A673 cells, NR0B1 luciferase, luminescence, MLPCN library. viability-normalised. inhibition, % at 12.6 µM. AID 651661, 2012. 0.67% of 350,000 active;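 active = mean inhibition of at least 50% after viability correction, with every replicate also passing that limit; inconclusive = mean reaches 50% but only one of two replicates passes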;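 also: firefly luciferase signal divided by Alamar Blue viability fluorescence both relative to DMSO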
# Ecoli rRNA inh – reduced GFP signal of wild-type E. coli, primary screen, bacterial rRNA inhibitor project, GFP/RFP fluorescence, OD600, single point; GFP signal change (wild-type ribosome), % (test concentration not listed); E. coli WT GFP vs humanized-ribosome RFP mutants, 24 h; hits give low values; DMSO median 0, no signal -100; 1.6% of 350,000 active;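 active = significant combined selectivity score with lowered wild-type GFP, culture density cut under 30%, mutant RFP and density less affected; inactive = any of these conditions unmet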
# PGC1a acetyl inh – inhibitors of PGC1a acetylation signal, primary screen, cell-based, U2OS, AlphaScreen, inhibitor mode. AlphaScreen anti-acetyl-lysine; with virally co-expressed GCN5 acetyltransferase. inhibition, % at 15.6 µM. 0.17% of 350,000 active;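 active = every replicate shows inhibition of at least 40%; inconclusive = mean inhibition at least 40% but some replicate below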;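 also: 0% = neutral control wells and 100% = positive control wells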
# SIRT5 inh – SIRT5 desuccinylase inhibitors, primary screen, biochemical, fluorescence imaging, single point, set 5. NAD-dependent protein deacylase sirtuin-5, mitochondrial (Homo sapiens), Q9NXA8. Purified SirT5, succinyl-peptide AMC, trypsin-coupled fluorescence. inhibition, % at 15 µM. 1.1% of 330,000 active. AID 652115, 2013; in the data active = inhibition above about 15%; inconclusive = no clear call, values can overlap the other calls
# Target sequence (Q9NXA8 whole entry, looked up): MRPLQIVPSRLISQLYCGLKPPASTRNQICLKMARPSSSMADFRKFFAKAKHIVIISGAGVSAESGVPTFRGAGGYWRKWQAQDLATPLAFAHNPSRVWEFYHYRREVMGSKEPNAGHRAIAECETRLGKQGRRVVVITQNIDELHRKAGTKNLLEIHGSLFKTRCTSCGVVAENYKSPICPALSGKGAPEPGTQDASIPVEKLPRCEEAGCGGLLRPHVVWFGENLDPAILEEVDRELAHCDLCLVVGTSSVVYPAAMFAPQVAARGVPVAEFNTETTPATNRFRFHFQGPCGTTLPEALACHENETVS
# An asterisk follows results filed as active; ? = inconclusive; . = no result shown.
SMILES,PAX8 inh HTS,LGR2 antag,EWS-Fli block,Ecoli rRNA inh,PGC1a acetyl inh,SIRT5 inh
O=C(N[C@H]1C=C[C@H](CC(=O)N2CCOCC2)O[C@H]1CO)c1ccccn1,-19,3,3,4,-4,29*
CCCNC(=O)N[C@H]1CC[C@@H](CCNS(=O)(=O)c2cccc(F)c2)O[C@@H]1CO,-10,8,-4,0,8,-1
COc1ccc(-c2ccc(N3C(c4cc(OC)cc(OC)c4)=Cc4ccc(OC)cc4C3CC(C)=O)cc2)cc1 (stereo not drawn),63*,-19,0,4,.,-11
O=C(Nc1cc(F)ccc1F)N1CC(=O)N2[C@H](CO)[C@H](c3ccc(C#CC4CCCCC4)cc3)[C@@H]2C1,15,-7,2,3,-3,17*
C[C@@H]1CN([C@@H](C)CO)C(=O)c2cccc(NC(=O)C3CCOCC3)c2O[C@H]1CN(C)Cc1ccc(C(=O)Nc2ccccc2N)cc1,.,-3,15,0,17,0
COc1ccc(-c2noc(-c3cccs3)n2)cc1OC,-179,-57,-128,12,10,-4
C[C@H](CO)N1C[C@H](C)[C@@H](CN(C)S(=O)(=O)c2ccc(Cl)cc2)Oc2ccc(NC(=O)CCC(F)(F)F)cc2CC1=O,15,13,5,-2,-7,2
N#Cc1c(N)[nH]c2ccc(Sc3ccccc3)cc12,38,-20,61*,-67,-11,-1
CC(=O)NC(c1cccc(F)c1)c1nc(-c2cccc(C(C)C)c2)cs1 (stereo not drawn),13,7,-1,-12,100*,.
CCOc1ccc(/C=C/C(=O)OCC(=O)Nc2cccc(S(=O)(=O)N3CCCC3)c2)cc1,-12,-37,-2,-10,5,3
C[C@@H]1CN([C@@H](C)CO)S(=O)(=O)c2ccc(C#CCC3CCCC3)cc2O[C@H]1CN(C)Cc1cccc(C(=O)O)c1,3,.,-3,.,10,17*
Cc1ccccc1-c1ccc(C2[C@@H]3CN(S(=O)(=O)c4ccccc4C)C[C@H]2N3)cc1 (stereo partly drawn),10,-21,-7,-41,-9,3
Cc1ccc(C(=O)Nc2ccccc2C(=O)O)cc1S(=O)(=O)NCc1ccccc1,7,8,-4,-8,.,3
COC(=O)c1ccccc1NC(=O)c1nc(S(=O)(=O)Cc2ccccc2)ncc1Cl,-11,14,63*,5,.,-1
C[C@H](CO)N1C[C@H](C)[C@@H](CN(C)S(=O)(=O)c2cn(C)cn2)Oc2c(NC(=O)CCC(F)(F)F)cccc2C1=O,.,.,.,0,.,.
Cc1cccc(C)c1-n1nnnc1-c1nc2cc3ccccc3cc2[nH]c1=O,48,-9,54*,-11,.,-1
COc1ccc(CNC(=O)C[C@H]2CC[C@H](NC(=O)c3cccc(F)c3)[C@H](CO)O2)cc1,10,-5,-2,-1,-4,5
CCCNC(=O)[C@@H]1[C@@H](CO)[C@@H]2Cn3c(ccc(-c4ccccc4)c3=O)[C@H]1N2C(=O)C1CC1,.,-1,0,-1,.,-35
Cc1noc(C)c1S(=O)(=O)Nc1ccc2c(c1)C(=O)N([C@@H](C)CO)C[C@H](C)[C@@H](CN(C)S(=O)(=O)c1ccccc1)OCCCC[C@@H](C)O2,-11,-12,3,1,-15,3
Cn1nnnc1Sc1ncnc2scc(-c3ccccc3C(F)(F)F)c12,49,?,5,-18*,-7,.
CC(=O)Nc1ccc(NC(=O)c2sc3nc4n(c(=O)c3c2C)CCCCC4)cc1,20,.,0,.,.,17*
CCn1c2ccccc2c2cc(NC(=O)c3cc(OC)cc(OC)c3)ccc21,96*,-2,.,2,.,.
O=C(C[C@H]1C=C[C@@H](NC(=O)Nc2ccc(F)cc2)[C@@H](CO)O1)NCCN1CCCC1,-2,-12,-2,2,-2,-2
Cc1ccc(-n2c(O)c(C=NC3CCS(=O)(=O)C3)c3ccccc3c2=O)c(C)c1 (stereo not drawn),3,3,-19,1,57*,1
O=C(N/N=C/c1ccccn1)c1cc(-c2ccc(Br)cc2)nc2ccccc12,66*,11,17,-9,17,.
SMILES,PAX8 inh HTS,LGR2 antag,EWS-Fli block,Ecoli rRNA inh,PGC1a acetyl inh,SIRT5 inh
CN1c2ccc(-c3ccc(F)cc3)cc2[C@@H]2[C@@H](CCN2C(=O)CC2CC2)[C@H]1CO,.,.,.,-23,.,.
COc1ccccc1C#Cc1ccc2c(c1)O[C@@H](CN(C)Cc1ccccc1)[C@@H](C)CN([C@H](C)CO)S2(=O)=O,.,2,14,6,-31,6
CC(=O)C[C@@H]1OC[C@H](Cc2ccccc2)N1S(=O)(=O)c1ccc(C)cc1,-1,-13,-8,-28*,.,-1
CCc1cc(-c2n[nH]c(C)c2-c2nc3ccccc3n2C)c(O)cc1O,120*,1,-18,-10,12,-2
CCS(=O)(=O)N1CCC2(CC1)CN(S(=O)(=O)c1cccc(OC)c1)[C@H](CO)c1[nH]c3cc(OC)ccc3c12,.,17,-2,-4,-6,.
C[C@H]1CN([C@@H](C)CO)C(=O)c2cc(NC(=O)CCC(F)(F)F)ccc2O[C@H]1CN(C)C,-14,14,2,1,5,17*
O=C(O)c1ccccc1/C=N/NC(=O)c1cc(-c2ccco2)nc2ccccc12,18,19,10,12,-1,19*
CC(C)CC1C(=O)N(Cc2cn(CC3CCCCC3)nn2)CCS(=O)(=O)N1Cc1ccc(-c2ccc(Cl)c(Cl)c2)cc1 (stereo not drawn),-3,-13,-5,16,.,19*
COc1c(OC(C)=O)ccc(/C=C/c2ccc3cccc(OC)c3n2)c1[N+](=O)[O-],-42,-39,.,.,.,.
COc1cc(/C=C/C(=O)OCC(=O)N2CCCc3ccccc32)ccc1OCC#N,-4,-13,-2,-24*,0,5
CCOC(=O)[C@]12CCCC=C1N(Cc1ccc(Cl)cc1Cl)C(=O)[C@H](CC(=O)NCc1cccc(C(F)(F)F)c1)C2,38,21,8,6,.,1
COCC(=O)N1CCC2(CC1)CN(C(=O)Cc1ccccc1)[C@H](CO)c1c2c2ccc(OC)cc2n1C,.,-2,5,-2,6,.

# Screening data: PubChem BioAssay, Broad Institute
